Measured values: PubChem BioAssay (NCI)
About 79,000 compounds went through this panel and 15% of them were active in at least one assay; those are over-represented in the sample as a whole. Activity calls are given as the source filed them. Rule as the data show it: active = growth inhibition above about 70%; inactive = the rest.

Key:
[1] = NCI Yeast Anticancer Drug Screen. Data for the rad50 strain (AID 155);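 also: 0% = growth of vehicle-only cultures of the same strain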; conditions: S. cerevisiae rad50 strain growth inhibition; at 50.0 µM; hits give high values
Summary of the method: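 Growth of the mutant yeast was measured after compound exposure and referenced to vehicle-treated cultures.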

[2] = NCI Yeast Anticancer Drug Screen. Data for the mec2-1 strain (AID 157); conditions: S. cerevisiae mec2-1 strain, at 50.0 µM, hits give high values
Summary of the method: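 Compounds were applied to mec2-1 yeast cells. Their growth was then compared with that of vehicle-treated cultures to give growth inhibition.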

[3] = NCI Yeast Anticancer Drug Screen. Data for the sgs1 mgt1 strain (AID 161);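 also: 0% = growth of cultures given vehicle only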; conditions: S. cerevisiae sgs1 mgt1 strain, at 50.0 µM, hits give high values
Summary of the method: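 Growth of a repair-deficient yeast mutant was monitored after compound treatment and expressed as inhibition relative to vehicle-treated cultures.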

[4] = NCI Yeast Anticancer Drug Screen. Data for the cln2 rad14 strain (AID 165);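 also: 0% = growth equal to vehicle treated cultures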; conditions: S. cerevisiae cln2 rad14 strain, at 50.0 µM, hits give high values
Summary of the method: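 Strain: cln2 rad14 yeast, altered in cell cycle control and DNA damage repair. Read-out: growth inhibition vs vehicle.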

[5] = NCI Yeast Anticancer Drug Screen. Data for the bub3 strain (AID 167); conditions: S. cerevisiae bub3 mutant strain, at 50.0 µM, hits give high values
Summary of the method: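 Whole-cell yeast assay. The mutant strain was incubated with compounds, and growth inhibition was determined by comparison with vehicle-treated cells.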

[6] = NCI Yeast Anticancer Drug Screen. Data for the mlh1 rad18 strain (AID 175); conditions: S. cerevisiae mlh1 rad18 strain growth inhibition; at 50.0 µM; hits give high values
Summary of the method: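 A repair-deficient yeast strain is exposed to test compound, and growth is scored relative to vehicle-treated controls.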

Measured: growth inhibition

CSCCC(NC(=O)c1cnc2ccccc2c1)C(N)=O (stereo unspecified)
inactive: [1] -0.25% | [2] -4.85% | [3] 2.6% | [4] -33.6% | [5] -21.8% | [6] 14.8%

COc1ccc(Cc2ccc3[nH]c(=O)cc(C)c3c2)cc1S(=O)(=O)O
inactive: [1] 33.8% | [2] -17.6% | [3] -15.5% | [4] 41.7% | [5] -17.7% | [6] 8.95%

Cc1ccc2ccccc2c1Cc1c(C=O)[nH]c(=S)[nH]c1=O
active: [1] 94.7% | [2] 90.8% | [3] 97% | [4] 82.5% | [5] 90.5% | [6] 98.8%

CCOC(=O)c1cnc(NCCCNc2ncc(C(=O)OCC)c(=O)[nH]2)[nH]c1=O
inactive: [1] -2.65% | [2] 4% | [3] -2.6% | [4] -44.9% | [5] 3.8% | [6] 10.3%

CCOC(=O)COc1ccc(Cl)cc1C
inactive: [1] 11.7% | [2] -4.7% | [3] -2.4% | [4] 4.45% | [5] 6.8% | [6] -17.2%

Cc1ccc(S(=O)(=O)c2ccc(C(=O)O)cc2)cc1
inactive: [1] 8.1% | [2] 10.4% | [3] 10.8% | [4] -6.05% | [5] 4.05% | [6] 17%

CCCC1(C(OC)OC)NC(=O)N(Cc2ccccc2)C1=O (stereo unspecified)
inactive: [1] 4.45% | [2] -5.15% | [3] 5.15% | [4] -19.7% | [5] -2.1% | [6] 4.75%

COC(=O)C1(COC(C)=O)CC1
inactive: [1] -6.8% | [2] 1.55% | [3] 6% | [4] -15.6% | [5] -2.75% | [6] -3.2%

NC(=O)/C=C1\NC(=O)CS1
inactive: [1] 0.05% | [2] 7.7% | [3] 1% | [4] -31.1% | [5] -4.55% | [6] 4.2%

CCN(CC)CCCC(C)Nc1c2ccc(Cl)cc2nc2c(Cl)cc(Cl)cc12 (stereo unspecified)
inactive: [1] -8.55% | [2] 4.75% | [3] 2.5% | [4] 23.6% | [5] 28.3% | [6] -8.85%

O=S(=O)(Cc1ccccc1)CC(Br)CBr (stereo unspecified)
inactive: [4] 27.4%
active: [1] 82.9% | [2] 97.2% | [3] 96.1% | [5] 95.2% | [6] 97.2%

CC(=O)Nc1ccc2ccccc2c1
inactive: [1] 7.15% | [2] 5.4% | [3] 0.3% | [4] -25.1% | [5] -4.1% | [6] 1.4%

CC1(C)C(=O)/C=C\C(=O)C(C)(C)C2=CC=C(O2)C(C)(C)C(=O)C(Br)C(Br)C(=O)C(C)(C)C2=CC=C1O2 (stereo unspecified)
inactive: [1] -20.4% | [2] -18.1% | [3] -68.5% | [4] 5.6% | [5] -34.9% | [6] -27.6%

Cn1cnc([N+](=O)[O-])c1Sc1ccccc1C(=O)O
inactive: [1] -2.7% | [2] -0.15% | [3] -23.1% | [4] 23.6% | [5] -0.35% | [6] -12.1%

COc1cc(CN2CCCCC2)cc2cc(C(=O)O)c(=O)oc12
inactive: [1] 8.75% | [2] 7.55% | [3] -34.9% | [4] -1.15% | [5] -15.3% | [6] -11.9%

CC1C(=O)N2C(=O)C(C)C(C)C(=O)N2C(=O)C1C (stereo unspecified)
inactive: [1] 1.8% | [2] -6.25% | [3] 7.9% | [4] -12.8% | [5] 3.85% | [6] -12.5%

CC(C)CC(=O)CC(=O)C(C)(C)C.CC(C)CC(=O)CC(=O)C(C)(C)C.CC(C)CC(=O)CC(=O)C(C)(C)C.CC(C)CC(=O)CC(=O)C(C)(C)C.[Ce]
inactive: [1] 3% | [2] 19% | [3] 55.4% | [4] -16.1% | [5] 2.6% | [6] 47.1%

Nc1ccc(C(C(=O)O)c2ccccc2)cc1 (stereo unspecified)
inactive: [1] 10.4% | [2] 15.8% | [3] 12.6% | [4] 1.4% | [5] 20.1% | [6] 10.9%

OC1CCCCC12CC2 (stereo unspecified)
inactive: [1] 3.85% | [2] 1.5% | [3] 5% | [4] -3.55% | [5] -15.2% | [6] -3.2%

O=C1OC2C(O1)C1(c3ccccc3)OC2(c2ccccc2)c2ccccc21 (stereo unspecified)
inactive: [1] -5.9% | [2] 19.2% | [3] 13.5% | [4] -57.2% | [5] 4.85% | [6] 45.1%

C=C(C)C1CC(=O)C2(C)C(C1)OC(=O)C2C(=O)OCC (stereo unspecified)
inactive: [1] 11.6% | [2] -0.65% | [3] -8.3% | [4] 8.95% | [5] 0.1% | [6] -6.65%

COC(=O)C1=C(C)NC(C)=C(C(=O)OC)C1c1cccc(N=O)c1
active: [6] 78.2%
inactive: [1] 9.85% | [2] 6.5% | [3] 13.3% | [4] 4.4% | [5] 26.6%

CC1(C)OC2C(C(=O)O)OC(n3cnc4c(N)ncnc43)C2O1 (stereo unspecified)
inactive: [1] -3.35% | [2] -12.2% | [3] -9.7% | [4] -2.05% | [5] -21.6% | [6] -0.7%

CC1=CC(C)(C)NC(=S)N1C1CCCCC1
inactive: [1] 9.75% | [2] -6.85% | [3] 6.3% | [4] -5% | [5] 6.55% | [6] 14.6%

CC(C)C(N)C(=O)Nc1nncs1 (stereo unspecified)
inactive: [1] 11.6% | [2] -2.15% | [3] -8% | [4] -10.1% | [5] -33.6% | [6] -28.6%

O=C(O)C1CCCCN1C(=O)c1ccccc1 (stereo unspecified)
inactive: [1] -26.6% | [2] -8.4% | [3] -12.2% | [4] -0.05% | [5] -21.2% | [6] -15.5%

O=C1CSC(=S)N1c1cccc(F)c1
inactive: [1] 32.1% | [2] -10.6% | [3] 2.1% | [4] -27.2% | [5] -18.1% | [6] 3.65%

COC1CCC2(C)C3CCC4C(=CCC5C(C)(C)C(O)CCC45C)CC3(C)CCC2C1(C)C (stereo unspecified)
inactive: [1] -8.45% | [2] -12.3% | [3] -31.3% | [4] -25.4% | [5] 1.2% | [6] -12.7%

CCCCOC(=O)/C(=C\c1ccc(OC(C)=O)c(OC)c1)NC(=O)c1ccccc1
inactive: [1] 4.7% | [2] 7.6% | [3] -1.5% | [4] -10.3% | [5] 14.9% | [6] -6.35%

Cc1ccc(NC(=S)SCc2ccc(Cl)c(Cl)c2)cc1Br
inactive: [1] 29.3% | [2] -6.45% | [3] 10.2% | [4] 15% | [5] 0.3% | [6] 13.8%

CS(=O)(=O)OC1CCCCC1OS(C)(=O)=O (stereo unspecified)
inactive: [1] 3.15% | [2] 8.25% | [3] 22.2% | [4] -1.85% | [5] 7.55% | [6] 9.15%

S=C1c2cc(Cl)ccc2NC(=NC2CCCC2)C2CSCN12 (stereo unspecified)
inactive: [1] 7.65% | [2] 14.7% | [3] 51.5% | [4] -3.25% | [5] 33.3% | [6] 28.5%

COC(=O)C(CC(=O)[C@H]1CC[C@H]2[C@@H]3CC=C4C[C@@H](OC(C)=O)CC[C@]4(C)[C@H]3CC[C@]12C)OC (stereo partly specified)
inactive: [1] 11.8% | [2] 8.6% | [3] 15.2% | [4] 2.45% | [5] -22.4% | [6] 9%

O=C(Nc1cccc2c1C(=O)c1c(NC(=O)c3ccccc3)ccc(Nc3cccc4c3C(=O)c3ccccc3C4=O)c1C2=O)c1ccccc1
inactive: [1] 8.05% | [2] -2.65% | [3] 0.9% | [4] 10% | [5] 9.05% | [6] 3.45%

Oc1c(CN2CCOCC2)cc(CN2CCOCC2)cc1CN1CCOCC1
inactive: [1] 7.7% | [2] 0.5% | [3] -5.4% | [4] 2.2% | [5] 6.6% | [6] 6.55%

NC(=O)N/N=C1\CC2CC1C1CCCC21 (stereo unspecified)
inactive: [1] 8.05% | [2] 5.35% | [3] -1.75% | [4] -0.5% | [5] -8.9% | [6] 15.3%

CC(C)/C=C1\CCC(CN(C)C)C1=O (stereo unspecified)
inactive: [1] 30.4% | [2] 56.1% | [3] 68.8% | [4] 31.4%
active: [5] 75% | [6] 85.8%

CCOC(=O)CCCN(c1ccc(OC)c(OC)c1)S(=O)(=O)c1ccc(C)cc1
inactive: [1] 32.1% | [2] 12.7% | [3] 43% | [4] 18.8% | [5] 16.4% | [6] 34.2%

O=C(CCl)Nc1cc(C(F)(F)F)ccc1Cl
inactive: [1] -0.15% | [2] 1.75% | [3] 18.1% | [4] 4.85% | [5] 23.9% | [6] 1.15%

Cc1cc(OCCCC(=O)O)ccc1Cl
inactive: [1] 51.8% | [2] 30.7% | [3] 54.1% | [4] 34.9% | [5] 49.1% | [6] 52.1%

O=[N+]([O-])c1ccc(Cl)c(C(F)(F)F)c1
inactive: [1] -0.8% | [2] 5.2% | [3] 4% | [4] -2.75% | [5] 1.2% | [6] -15.7%
